# PLC-gamma1 inh: inhibitors of human phospholipase C gamma1; inhibition, % at 12.2 µM; 0.84% of 370,000 active; P19174; purified PLC-gamma1, fluorogenic substrate, fluorescence; in the data active = inhibition above about 9.5%
# Yeast superoxide: lowers age-related superoxide in aged yeast cells. 0.18% of 330,000 active. S. cerevisiae aged cells, superoxide DHE fluorescence; stronger effect = lower value. superoxide response (% of plate mean), % at 10 µM;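 active = superoxide response under a set limit, about three screen SD below normal, cut at about 65% in these data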;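 note: yeast aged for seven days with compound at 30 °C before DHE staining; 100% = average MFI of all compound-treated wells on the plate with controls excluded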
# AHR act: activators of human aryl hydrocarbon receptor | P35869 | AID 2796 | AHR-responsive luciferase reporter cells, luminescence | 2.5% of 320,000 active | activation, % at 5 µM; in the data active = activation above about 47%;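 note: 0% = vehicle wells and 100% = reference agonist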
# Target sequence (P35869 whole entry, looked up): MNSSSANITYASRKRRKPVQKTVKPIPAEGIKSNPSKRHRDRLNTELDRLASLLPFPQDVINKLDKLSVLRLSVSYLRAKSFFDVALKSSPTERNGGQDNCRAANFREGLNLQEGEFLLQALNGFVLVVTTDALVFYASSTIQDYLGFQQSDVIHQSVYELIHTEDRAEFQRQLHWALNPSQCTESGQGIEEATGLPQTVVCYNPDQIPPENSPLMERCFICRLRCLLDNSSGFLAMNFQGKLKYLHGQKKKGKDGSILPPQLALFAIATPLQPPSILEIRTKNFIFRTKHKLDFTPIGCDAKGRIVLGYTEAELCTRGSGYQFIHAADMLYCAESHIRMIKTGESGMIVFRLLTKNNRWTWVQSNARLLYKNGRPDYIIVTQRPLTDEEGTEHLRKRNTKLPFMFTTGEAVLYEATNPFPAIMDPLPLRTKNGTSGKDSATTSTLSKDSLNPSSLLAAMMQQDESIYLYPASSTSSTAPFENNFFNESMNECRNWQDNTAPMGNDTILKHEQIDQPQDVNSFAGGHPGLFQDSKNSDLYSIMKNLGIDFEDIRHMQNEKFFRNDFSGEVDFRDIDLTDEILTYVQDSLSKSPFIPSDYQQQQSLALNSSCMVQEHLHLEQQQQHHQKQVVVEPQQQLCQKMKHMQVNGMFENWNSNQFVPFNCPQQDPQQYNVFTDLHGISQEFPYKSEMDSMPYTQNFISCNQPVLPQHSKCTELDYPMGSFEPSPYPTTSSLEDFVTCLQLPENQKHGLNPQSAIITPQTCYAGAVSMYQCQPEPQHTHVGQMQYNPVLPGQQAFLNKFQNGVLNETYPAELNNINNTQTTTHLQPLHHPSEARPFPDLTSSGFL
# PLC-beta3 inh: inhibitors of human phospholipase C beta3 | Q01970 | Purified PLC-beta3, fluorogenic substrate, fluorescence | inhibition, % at 12.2 µM | 0.18% of 370,000 active | AID 720704; in the data active = inhibition above about 11%;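 note: 0% = median of compound wells on plate and 100% = full blocker control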
# HIF act: HIF pathway transcriptional activation; U2OS HRE-luciferase reporter, luminescence; normalized: DMSO 0%, desferrioxamine 100%; activation, % at 7.5 µM (by protocol); 0.32% of 300,000 active; AID 1910;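 active = mean activation of at least 10% of the iron chelator positive control signal, with at least half of replicates also reaching 10%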
# sPLA2-III inh: Inhibits HGIII-sPLA2 liposome hydrolysis, primary screen; Q9NZ20; QFRET BODIPY PC-A2 liposome hydrolysis, fluorescence; inhibition, % at 12.2 µM; 0.56% of 370,000 active;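 active = inhibition above mean plus 3 SD of compounds lying within the high and low control bounds, cut at about 19% in these data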;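 note: 0% = median of test compound wells and 100% = no enzyme DMSO wells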
# sPLA2 confirm: human GIII-sPLA2 inhibition, confirmation. shares compounds with sPLA2-III inh. recombinant hGIII-sPLA2, BODIPY PC-A2 QFRET fluorescence. inhibition, % at 12.2 µM. 34% of 2,000 active;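 active = mean inhibition across triplicates above the hit cutoff set in the earlier primary screen, cut at about 19% in these data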;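 note: 0% = enzyme with DMSO and 100% = DMSO wells lacking enzyme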
# 535nm interf: 535nm fluorescence interference, HGIII-sPLA2 counter-screen; shares compounds with sPLA2-III inh; inhibition, % at 12.2 µM; AID 743282; BODIPY FL product fluorescence interference, QFRET; 8.5% of 2,000 active;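 active = average inhibition above the solvent-only control mean plus 3 SD, cut at about 6% in these data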;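 note: 0% = DMSO with substrate plus product and 100% = DMSO with substrate alone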
# 535nm interf DR: counter-screen for HGIII-sPLA2 inhibitors: 535nm fluorescence interference, dose response | shares compounds with sPLA2-III inh | BODIPY FL product fluorescence interference, cell-free | IC50, µM | 240 tested, under 10 active;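 active = IC50 at or below 10 µM; inactive = IC50 above 10 µM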
# The depositor's hits bear a star; x = no result shown. Sampled rows, rich in hits. Any-hit rate of the full collection: about 3.9%.
SMILES,PLC-gamma1 inh,Yeast superoxide,AHR act,PLC-beta3 inh,HIF act,sPLA2-III inh,sPLA2 confirm,535nm interf,others
CCCCOc1ccc(S(=O)(=O)NC(=O)C2(C)CCN2C(=O)Cc2cccs2)cc1 (stereo not given),-1,x,x,-7,x,87*,-10,-6,
COc1ccc(NC(C)=O)cc1CP(=O)(c1ccccc1)c1ccccc1,0,108,0,-2,-2,6,x,x,
COC(=O)c1cccc(/C=N/NC(N)=S)c1O,-256,95,-1,-364,0,21*,20*,-1,
COc1ccc(-c2cc(C(=O)NN=Cc3ccccc3F)[nH]n2)cc1,2,x,x,-1,x,5,x,x,
CCOc1ccc2c(c1)-c1c(ssc1=S)C(C)(C)N2C,7,110,35,3,5,36*,46*,14*,
COC(=O)c1sccc1NC(=O)c1ccccc1,-5,103,0,-3,0,5,x,x,
COC(=O)c1cc2c(c3c4cc(OC)ccc4n(S(=O)(=O)c4cccc(C)c4)c13)C(=O)N(Cc1ccc(C(F)(F)F)cc1)C2,-11,x,x,-9,x,-1,x,x,
Cn1cccc1CC(=O)NNC(=S)Nc1ccc(Cl)cc1,-3,118,5,-5,0,24*,27*,2,
CC(C)c1nc2c(c(=O)c3ccccc3n2C)c(=O)n1-c1ccc(F)cc1,5,90,19,2,2,24*,1,-16,
CCCc1nnc2n1N=C(c1ccc(OC)c(OC)c1)CS2,5,85,8,-1,0,20*,0,-11,
Cc1cc(C)c2nc(NNC(=O)c3ccc(S(=O)(=O)N4CCc5ccccc5C4)cc3)sc2c1,-73,127,29,-95,22*,50*,36*,2,
COc1ccc(C(=O)N(Cc2ccco2)Cc2cc3cc(C)ccc3[nH]c2=O)cc1OC,-3,107,3,-10,0,-1,x,x,
COc1ccc(C(=O)c2c3ccccc3[n+]([O-])n2CCC(N)=O)cc1,1,106,4,-2,1,2,x,x,
Cn1cccc1CC(=O)NNC(=S)Nc1ccccc1Cl,-2,111,0,-1,0,25*,29*,-3,535nm interf DR=>122
CC1=NN(c2nc(-c3ccc(C)cc3)cs2)C(=O)C1N=Nc1cccc(O)c1 (stereo not given),-4,119,-2,-3,0,8,x,x,
Cc1ccc(C=Nn2c(-c3n[nH]c4c3CCC4)n[nH]c2=S)o1,-2,x,x,-3,x,21*,16,-1,
Cc1ccc(C(=O)C2CCN(CC(=O)NC(C)C)CC2)cc1,1,x,x,2,x,2,x,x,
O=C(O)c1cc(O)ccc1N=Nc1ccccc1,5,86,24,-6,0,20*,-2,-4,
COCCn1c(SCC(=O)Nc2cc(C)nn2-c2ccccc2)nnc1-c1ccncc1,1,98,-2,0,0,20*,4,-7,
O=c1[nH]c(/C=C/c2ccccc2F)nc2ccccc12,-4,98,x,-12,8,4,x,x,
O=C(NNC(=S)Nc1ccc(C(=O)O)c(O)c1)c1ccncc1,-1,x,x,-5,x,20*,6,-3,
CCn1c(C)nc2cc(C(=O)NNC(=S)Nc3ccc(C)cc3)ccc21,-4,98,-3,-20,0,20*,27*,1,
Cc1cccc(NC(=O)c2cc(N3CCOCC3)nc3ccccc23)c1,-279,107,22,-331,-1,7,x,x,
Cc1ccc(C2CC(c3cccs3)=NN2S(=O)(=O)c2ccc(C)cc2)cc1 (stereo not given),2,100,4,2,3,0,x,x,
CCOC(=O)[C@H]1[C@H]2COc3cc(OC)ccc3[C@@H]2N2C(=O)c3cc(OC)c(OC)cc3NC(=O)[C@@]12C,0,x,3,-1,x,22*,8,-15,
SMILES,PLC-gamma1 inh,Yeast superoxide,AHR act,PLC-beta3 inh,HIF act,sPLA2-III inh,sPLA2 confirm,535nm interf,others
Cc1nc(SCC(=O)N2CCOCC2)c2c(=O)n(C)c(=O)n(C)c2n1,2,109,4,-6,0,21*,11,-2,
CC(C)(c1ccccc1)c1ccc(OCCCN2CCNCC2)cc1,-1,78,0,3,0,10,x,x,
Cc1noc(C)c1COc1ccccc1C(=O)N(C)CC(=O)Nc1ccc(F)c(F)c1F,1,98,1,1,x,4,x,x,
CCS(=O)(=O)CCSc1nc2ccccc2s1,3,89,6,4,1,1,x,x,
O=C(c1cn(-c2ccccc2)nc1-c1cccc(Br)c1)N1CCOCC1,0,90,-3,-1,0,-15,x,x,
O=C(NCc1ccccc1)c1cc(C2COCCN2C(=O)CCc2ccccc2)on1 (stereo not given),-1,x,x,3,x,-4,x,x,
O=C(N/N=C/c1ccncc1)c1cc([N+](=O)[O-])cc([N+](=O)[O-])c1O,1,96,4,-2,0,20*,14,0,
CCOC(=O)c1ccc(N2CCN(c3ccccc3F)CC2)c(NC(=O)Nc2cccc(OC)c2)c1,-8,83,7,-8,0,21*,-10,-16,
COc1cc(OC)cc(C(=O)Nn2cc(C(=O)Nc3c(F)cccc3F)c3ccccc3c2=O)c1,-3,99,37,-4,0,10,x,x,
COc1ccc(NC(=O)NNC(=O)c2ccc3ccccc3c2O)c(OC)c1,-66,106,14,-109,0,32*,34*,5,535nm interf DR=>122
CCOC(=O)C1(C)CCN1C(=O)c1ccc(F)c(Cl)c1 (stereo not given),1,x,x,1,x,6,x,x,
O=C(Nc1cccnc1)c1sc(Nc2ccccc2)nc1-c1ccccc1,-127,88,40,-129,0,-5,x,x,
Oc1ccccc1CNc1cccc2cccnc12,-12,99,19,-24,-1,2,x,x,
Cc1cccc(-n2cc(-c3ccccc3)[nH]c2=S)c1,-1,92,34,-5,7,20*,31*,3,
COc1ccc(C(=O)C2CCCN(Cc3cn[nH]c3-c3ccccc3)C2)cc1OC (stereo not given),0,100,0,-7,0,-8,x,x,
